The results in this text go back to PubChem BioAssay (NCATS).

Results filed as inconclusive are left out. Calls of active or inactive are those of the source. Unless noted, calls follow the shape of the dose curve; as a rule, active = well fitted curve in the direction sought with a large enough effect; inconclusive = small, poorly fitted or top-dose-only effect, or another doubt; inactive = no such curve, though single readings can be large; an effect the other way counts as inactive or inconclusive.

Assay [1] addresses Ferritin light chain (Equus caballus) (UniProt P02791). Briefly: qHTS Validation Assay for Identification of Novel General Anesthetics (AID 2323). Put shortly:
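Apoferritin from horse spleen (10 uM) was mixed with 1-aminoanthracene at 50% saturation in PBS, then compounds were added. After 10 min at room temperature, fluorescence was read (ex 380 nm, em 535 nm) and normalized to free-probe and complex controls.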
Background: Quantitative high-throughput screening tests each substance at several concentrations.

Assay [2] deals with ATP-dependent DNA helicase Q1 (Homo sapiens) (UniProt P46063). In words: qHTS Validation Assay for Inhibitors of RecQ-Like Dna Helicase 1 (RECQ1) (AID 2353). Put shortly: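 RECQ1T1 50 nM; forked duplex (20 bp + 30-nt ss tails) 200 nM, ATP 2 mM final; pH 8.0, 2 mM MgCl2, 2.5 ug/ml poly(dI-dC); 15 min compound preincubation; discontinuous kinetic read over 2 h at RT.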
Chain of ATP-dependent DNA helicase Q1 (Homo sapiens) (P46063 whole entry, looked up): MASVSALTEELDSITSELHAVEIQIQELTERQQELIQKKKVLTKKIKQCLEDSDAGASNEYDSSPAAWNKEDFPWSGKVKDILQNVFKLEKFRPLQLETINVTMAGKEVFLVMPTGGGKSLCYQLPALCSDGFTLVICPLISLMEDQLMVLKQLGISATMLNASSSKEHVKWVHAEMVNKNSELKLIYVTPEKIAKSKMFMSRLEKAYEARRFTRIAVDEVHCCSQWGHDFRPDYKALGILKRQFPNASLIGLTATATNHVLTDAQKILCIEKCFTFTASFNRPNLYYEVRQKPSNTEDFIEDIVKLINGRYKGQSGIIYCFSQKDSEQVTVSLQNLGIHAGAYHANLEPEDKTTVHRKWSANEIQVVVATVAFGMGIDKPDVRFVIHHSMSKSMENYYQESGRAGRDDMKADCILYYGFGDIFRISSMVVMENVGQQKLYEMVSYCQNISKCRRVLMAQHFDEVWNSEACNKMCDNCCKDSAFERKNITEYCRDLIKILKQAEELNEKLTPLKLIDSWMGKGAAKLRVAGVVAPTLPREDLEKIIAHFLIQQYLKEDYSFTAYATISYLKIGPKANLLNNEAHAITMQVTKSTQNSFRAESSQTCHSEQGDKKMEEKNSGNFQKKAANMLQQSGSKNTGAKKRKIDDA
Assay [3] in a line: Cytometric Cell-Based qHTS for Inhibitors of the mTORC1 Signaling Pathway in MEF (Tsc2-/-, p53-/-) Cells (AID 2660).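 Also: Tsc2 and p53 null MEFs carrying empty vector with compound for 24 h; percent of cells above a phospho-rpS6 to PI ratio cutoff in each well.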 Put shortly:
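Immunofluorescence qHTS of rpS6 Ser235/236 phosphorylation: MEFs (Tsc2-/-, p53-/-) treated 24 h, 37 C, in DMEM + 10% FBS. Alexa-488 signal normalized to PI count, referenced to rapamycin (7.5 nM) and DMSO; PI cell number recorded for viability.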

Assay [4] can be described thus: High Content Imaging Cell-Based qHTS for Inhibitors of the mTORC1 Signaling Pathway in MEF (Tsc2-/-, p53-/-) Cells (AID 2666).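 Also: percent of cells scored positive for phospho-rpS6 Ser235/236 immunostaining by imaging.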 Particulars: at 38.3 µM (top of the series). The method, boiled down: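 Inhibition of rpS6 phosphorylation is measured by immunofluorescence imaging in empty-vector Tsc2-/-, p53-/- mouse embryonic fibroblasts after 24 hrs compound exposure at 37 degree Celsius. Results are reported as % positive cells per well.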

A short description of assay [5]: High Content Imaging Cell-Based qHTS for Inhibitors of the mTORC1 Signaling Pathway in MEF Cells (AID 2667).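 Also: Tsc2-/- p53-/- MEFs stably re-expressing wild-type Tsc2 exposed 24 h.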 Put shortly: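 Fixed-cell imaging of phospho-S6 (Ser235/236, Alexa-488) after 24 hrs of compound treatment at 37 degree Celsius. Signal was normalized to Hoechst, and thresholds from the highest and lowest wells split cells into % active versus % non-active.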

Assay [6] is described as follows: Cytometry Cell-Based qHTS for Inhibitors of the mTORC1 Signaling Pathway in MEF cells (AID 2668).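 Also: Tsc2-/- p53-/- mouse embryonic fibroblasts stably re-expressing wild-type Tsc2; percent cells positive for phospho-rpS6 Ser235/236 relative to propidium iodide stain.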 The method, boiled down: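 Pathway inhibition in WT Tsc2-rescued Tsc2-/-, p53-/- MEFs is measured as the Alexa-488 phospho-rpS6 to propidium iodide intensity ratio after 24 hrs of compound at 37 degree Celsius. PI-stained cell number gives viability.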
Assay [7] in a line: Validation screen for small molecules that induce DNA re-replication in MCF 10A normal breast cells (AID 463097). Also: nearly all actives have a fitted effect of over 60% in size. Put shortly: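 DNA re-replication was detected as a rise in nuclei with elevated Hoechst fluorescence after a 48 hr compound exposure of MCF 10A cells at 37 C.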
In assay [8] the target is Ubiquitin carboxyl-terminal hydrolase 2 (Homo sapiens) (UniProt O75604). In words: qHTS Validation Assay for Inhibitors of Ubiquitin-specific Protease USP2a Using CHOP2 as the Reporter (AID 463106). Put shortly:
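Inhibition is expressed relative to NEM as the full-inhibition control, with concentration-response curves classed by fit quality, magnitude and activity. Enzyme (USP2 core, 10nM) meets 25nM Ub-CHOP2 after compound preincubation; readings are taken at 60min.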

For assay [9], the target named is DNA polymerase III PolC-type (Bacillus subtilis (strain 168)) (UniProt P13267). In words: qHTS Validation Assay for the Inhibitors of DNA Replication in Gram-Positive Bacteria (AID 485295).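 Also: reconstituted holoenzyme with PolC plus beta clamp SSB and primase; PicoGreen fluorescence of double-stranded DNA made on primed circular M13 template.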 The method, boiled down: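 Primed replication of single-stranded M13Gori by a four-protein B. subtilis holoenzyme is measured at room temperature. Double-stranded product is quantified by PicoGreen fluorescence after an EDTA stop; inhibition is scaled between DMSO and EDTA controls.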
Chain of DNA polymerase III PolC-type (Bacillus subtilis (strain 168)) (P13267 whole entry, looked up): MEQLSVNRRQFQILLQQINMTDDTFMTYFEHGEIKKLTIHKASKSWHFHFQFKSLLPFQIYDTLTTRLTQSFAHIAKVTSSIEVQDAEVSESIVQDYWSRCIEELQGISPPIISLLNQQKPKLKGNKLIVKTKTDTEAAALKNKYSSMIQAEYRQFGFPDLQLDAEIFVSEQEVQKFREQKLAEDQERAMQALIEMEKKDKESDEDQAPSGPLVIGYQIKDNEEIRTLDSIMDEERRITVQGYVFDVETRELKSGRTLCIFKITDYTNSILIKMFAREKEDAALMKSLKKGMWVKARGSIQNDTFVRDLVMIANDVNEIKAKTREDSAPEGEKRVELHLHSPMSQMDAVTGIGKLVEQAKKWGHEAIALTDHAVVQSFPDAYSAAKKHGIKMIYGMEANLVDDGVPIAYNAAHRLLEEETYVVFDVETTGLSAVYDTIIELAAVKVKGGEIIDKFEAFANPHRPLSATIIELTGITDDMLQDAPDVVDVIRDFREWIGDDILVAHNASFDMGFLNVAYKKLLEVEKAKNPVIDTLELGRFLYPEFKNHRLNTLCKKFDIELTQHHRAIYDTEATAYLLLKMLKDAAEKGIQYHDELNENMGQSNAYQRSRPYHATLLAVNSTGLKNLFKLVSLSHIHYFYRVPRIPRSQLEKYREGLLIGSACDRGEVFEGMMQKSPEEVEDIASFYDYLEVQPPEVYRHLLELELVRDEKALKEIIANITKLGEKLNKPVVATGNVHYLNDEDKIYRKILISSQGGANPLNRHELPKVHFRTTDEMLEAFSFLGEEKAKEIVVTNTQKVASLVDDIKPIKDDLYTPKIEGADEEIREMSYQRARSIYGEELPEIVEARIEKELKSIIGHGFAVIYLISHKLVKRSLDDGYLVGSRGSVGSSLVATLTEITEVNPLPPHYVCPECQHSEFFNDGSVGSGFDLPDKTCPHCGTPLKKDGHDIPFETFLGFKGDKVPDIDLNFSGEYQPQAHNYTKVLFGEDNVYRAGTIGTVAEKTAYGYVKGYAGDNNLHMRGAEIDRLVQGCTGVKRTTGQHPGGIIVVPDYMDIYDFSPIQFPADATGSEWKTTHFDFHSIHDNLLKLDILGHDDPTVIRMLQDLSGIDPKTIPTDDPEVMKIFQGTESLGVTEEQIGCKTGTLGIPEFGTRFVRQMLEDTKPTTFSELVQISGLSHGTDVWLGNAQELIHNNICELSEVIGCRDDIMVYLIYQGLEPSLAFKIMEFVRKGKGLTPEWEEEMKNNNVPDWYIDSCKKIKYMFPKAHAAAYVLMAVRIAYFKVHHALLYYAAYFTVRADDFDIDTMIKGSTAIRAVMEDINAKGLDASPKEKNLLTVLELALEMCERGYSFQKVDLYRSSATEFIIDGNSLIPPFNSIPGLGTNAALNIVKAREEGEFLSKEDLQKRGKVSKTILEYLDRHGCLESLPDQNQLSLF

Assay [10] has as its target Tumor susceptibility gene 101 protein (Homo sapiens) (UniProt Q99816). In words: qHTS Validation Assay for Iinhibitors of HIV-1 Budding by Blocking the Interaction of PTAP/TSG101 (AID 485342; calls by dose curve). Put shortly: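 Fluorescence anisotropy measured PTAP-Tsg101 interaction. Final concentrations were 10 uM protein domain and 50 nM labeled peptide, equilibrated 20 min at room temperature.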

Assay [11] in a line: qHTS Validation Assay to Find Inhibitors of Chronic Active B-Cell Receptor Signaling (AID 485345; active = well fitted curve in the direction sought with a large enough effect in the main read-out, with a control signal flat, not every such curve was filed as active). Put shortly: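 TMD8 ABC-DLBCL cells with dox-inducible green luciferase–IκBα fusion and red native luciferase; compounds 46 uM–3 nM, 4 h at 37C with doxycycline in 0.5% FBS IMDM. Green/red ratio normalized to basal and 10 uM MG-132.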
Assay [12] deals with Beta-2 adrenergic receptor (Homo sapiens) (UniProt P07550). In words: qHTS validation assay of beta-arrestin-biased ligands of beta2-adrenergic receptor (AID 485366). Put shortly:
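Agonism was measured as beta-arrestin recruitment to recombinant beta2-AR, releasing tTA to drive luciferase. Cells were exposed for 18 hr at 37 degrees C to a series up to 46 microM. %Activity from corrected luminescence gave concentration-response curves.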

The target in assay [13] is ATP-dependent 6-phosphofructokinase (Trypanosoma brucei brucei) (UniProt O15648). Briefly: qHTS Validation Assay to Find Inhibitors of T. brucei phosphofructokinase (AID 485368). Particulars: outcome: dose series up to 57.5 µM. The method, boiled down:
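ADP-Glo luminescence, two-step: residual ATP depleted, then ADP converted to ATP for luciferase. Enzyme 1.25 nM, F6P 0.5 mM, ATP 0.1 mM, pH 8.0 TEA buffer, 45 min RT. Curves fitted and classed by quality and efficacy.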

A short description of assay [14]: Quantitative high throughput screen for delayed death inhibitors of the malarial parasite plastid, 96 hour incubation (AID 488745).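 Also: luciferase-expressing P. falciparum in erythrocytes at 2% hematocrit and 0.1% parasitemia; nearly all actives have a fitted effect of over 70% in size.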 The method, boiled down:
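Readout is firefly luciferase luminescence from an integrated reporter in P. falciparum; lower signal marks inhibited growth. Cultures at 2% hematocrit and 0.1% parasitemia were treated with compound across two generations (96 h, 37 C, 5% CO2).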

The nature of assay [15]: Quantitative high throughput screen for delayed death inhibitors of the malarial parasite plastid, 48 hour incubation (AID 488752). Also: nearly all actives have a fitted effect of over 65% in size. The method, boiled down:
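First, compound was pinned into RPMI 1640 medium containing 0.5% Albumax. Next, reporter-parasite-infected erythrocytes were added to 2% hematocrit and 0.1% parasitemia. After 48 h at 37 C under 5% CO2, luciferase detection reagent was added and luminescence read.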

Assay [16] deals with Thioredoxin reductase 1, cytoplasmic (Rattus norvegicus) (UniProt O89049). Briefly: qHTS Assay for Substrates of Mammalian Selenoprotein Thioredoxin Reductase 1 (TrxR1) (AID 488772).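 Also: a drop in NADPH fluorescence below the no-compound background marks a TrxR1 substrate.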 Put shortly: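 In this dual-purpose format, potential substrates are identified from the first fluorescence read after selenite addition, not from the 8-minute delta. Rat enzyme is preincubated with NADPH and then with compound at ~22 deg C.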
Chain of Thioredoxin reductase 1, cytoplasmic (Rattus norvegicus) (O89049 whole entry, looked up): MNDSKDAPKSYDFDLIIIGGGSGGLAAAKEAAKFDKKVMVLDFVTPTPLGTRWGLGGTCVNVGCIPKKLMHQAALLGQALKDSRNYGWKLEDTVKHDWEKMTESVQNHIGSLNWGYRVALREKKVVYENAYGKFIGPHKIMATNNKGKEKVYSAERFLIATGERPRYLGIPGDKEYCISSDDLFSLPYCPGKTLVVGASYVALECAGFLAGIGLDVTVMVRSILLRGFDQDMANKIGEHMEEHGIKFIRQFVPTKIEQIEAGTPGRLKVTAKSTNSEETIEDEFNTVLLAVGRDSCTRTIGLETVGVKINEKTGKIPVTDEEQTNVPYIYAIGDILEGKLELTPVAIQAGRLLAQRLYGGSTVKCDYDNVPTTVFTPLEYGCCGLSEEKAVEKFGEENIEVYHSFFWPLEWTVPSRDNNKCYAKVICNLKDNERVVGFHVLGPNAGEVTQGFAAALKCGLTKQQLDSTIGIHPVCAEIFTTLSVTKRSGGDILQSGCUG

Assay [17] shares this target. In words: qHTS Assay for Inhibitors of Mammalian Selenoprotein Thioredoxin Reductase 1 (TrxR1) (AID 488773). Also: nearly all actives have a fitted effect of over 40% in size. Also: potency is read from the fitted curve at half-maximal effect. Particulars: Potency: inhibition. The method, boiled down:
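Inhibition is scored from the loss of NADPH fluorescence between first and last reads of an 8-min kinetic run. Selenite (400 uM) was the substrate, added after 15 min compound preincubation at room temperature.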

The target of assay [18] is Flap endonuclease 1 (Homo sapiens) (UniProt P39748). Briefly: qHTS Validation Assay for the Inhibitors of Human Flap endonuclease 1 (FEN1) (AID 488816). The method, boiled down:
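Steps: add FEN1 (10 nM reagent) or buffer only; pin compounds; hold 15 min at room temperature; start with substrate, 50 nM final; read at 0 and 15 min; correct, normalize and fit a four-parameter Hill curve.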

Assay [19] deals with RecQ-like DNA helicase BLM (Homo sapiens) (UniProt P54132). Briefly: qHTS Validation Assay for Inhibitors of Bloom's syndrome helicase (BLM) (AID 2364). The method, boiled down: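 BLM 50 nM in 25 mM Tris-HCl pH 8.0, 5 mM NaCl, 2 mM MgCl2, 1 mM DTT, 0.01% Tween-20, 2.5 ug/ml poly(dI-dC); 15 min cpd preinc, RT. Start: 200 nM forked DNA + 2 mM ATP (final). TAMRA read, 2 reads 2 h apart.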

Chain of Beta-2 adrenergic receptor (Homo sapiens) (P07550 whole entry, looked up): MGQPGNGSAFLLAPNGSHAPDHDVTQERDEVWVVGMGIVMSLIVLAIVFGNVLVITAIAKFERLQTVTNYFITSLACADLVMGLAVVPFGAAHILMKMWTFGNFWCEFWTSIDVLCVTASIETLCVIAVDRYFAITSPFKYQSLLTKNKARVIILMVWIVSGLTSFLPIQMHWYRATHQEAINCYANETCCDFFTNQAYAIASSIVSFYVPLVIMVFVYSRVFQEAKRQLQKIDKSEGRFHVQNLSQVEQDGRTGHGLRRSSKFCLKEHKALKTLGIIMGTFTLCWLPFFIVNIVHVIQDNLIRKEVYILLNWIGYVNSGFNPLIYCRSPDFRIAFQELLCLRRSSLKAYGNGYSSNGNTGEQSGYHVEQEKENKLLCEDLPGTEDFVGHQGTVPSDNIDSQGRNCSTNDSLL
Chain of Ferritin light chain (Equus caballus) (P02791 2-175 limits assumed): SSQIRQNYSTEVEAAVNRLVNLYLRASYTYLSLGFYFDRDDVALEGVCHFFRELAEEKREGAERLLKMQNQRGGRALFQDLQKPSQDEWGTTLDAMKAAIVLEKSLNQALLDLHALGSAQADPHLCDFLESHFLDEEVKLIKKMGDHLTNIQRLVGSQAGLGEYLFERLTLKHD
Chain of Tumor susceptibility gene 101 protein (Homo sapiens) (Q99816 whole entry, looked up, the tested form may be a part): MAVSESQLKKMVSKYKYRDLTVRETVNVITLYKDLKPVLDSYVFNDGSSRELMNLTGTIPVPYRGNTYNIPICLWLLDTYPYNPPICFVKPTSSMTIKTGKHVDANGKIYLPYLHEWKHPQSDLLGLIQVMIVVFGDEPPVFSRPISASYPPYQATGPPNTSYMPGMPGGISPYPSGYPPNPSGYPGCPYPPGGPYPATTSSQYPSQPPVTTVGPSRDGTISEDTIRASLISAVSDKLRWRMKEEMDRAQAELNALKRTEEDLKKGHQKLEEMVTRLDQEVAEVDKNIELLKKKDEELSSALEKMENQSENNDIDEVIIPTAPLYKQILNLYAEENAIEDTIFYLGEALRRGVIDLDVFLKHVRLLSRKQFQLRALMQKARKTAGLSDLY
Chain of ATP-dependent 6-phosphofructokinase (Trypanosoma brucei brucei) (O15648 whole entry, looked up): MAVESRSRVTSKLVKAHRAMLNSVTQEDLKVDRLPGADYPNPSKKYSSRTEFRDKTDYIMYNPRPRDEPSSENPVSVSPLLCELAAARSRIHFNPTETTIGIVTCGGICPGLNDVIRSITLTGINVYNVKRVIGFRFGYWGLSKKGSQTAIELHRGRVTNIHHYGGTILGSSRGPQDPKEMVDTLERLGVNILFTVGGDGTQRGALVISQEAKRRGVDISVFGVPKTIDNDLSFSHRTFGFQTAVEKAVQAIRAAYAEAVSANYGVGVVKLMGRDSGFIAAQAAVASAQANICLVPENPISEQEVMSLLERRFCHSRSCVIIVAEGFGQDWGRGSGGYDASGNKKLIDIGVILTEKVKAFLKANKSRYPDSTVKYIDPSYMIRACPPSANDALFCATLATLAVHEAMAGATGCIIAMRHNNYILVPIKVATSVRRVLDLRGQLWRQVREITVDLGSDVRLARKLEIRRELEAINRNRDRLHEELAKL
Chain of Ubiquitin carboxyl-terminal hydrolase 2 (Homo sapiens) (O75604 whole entry, looked up): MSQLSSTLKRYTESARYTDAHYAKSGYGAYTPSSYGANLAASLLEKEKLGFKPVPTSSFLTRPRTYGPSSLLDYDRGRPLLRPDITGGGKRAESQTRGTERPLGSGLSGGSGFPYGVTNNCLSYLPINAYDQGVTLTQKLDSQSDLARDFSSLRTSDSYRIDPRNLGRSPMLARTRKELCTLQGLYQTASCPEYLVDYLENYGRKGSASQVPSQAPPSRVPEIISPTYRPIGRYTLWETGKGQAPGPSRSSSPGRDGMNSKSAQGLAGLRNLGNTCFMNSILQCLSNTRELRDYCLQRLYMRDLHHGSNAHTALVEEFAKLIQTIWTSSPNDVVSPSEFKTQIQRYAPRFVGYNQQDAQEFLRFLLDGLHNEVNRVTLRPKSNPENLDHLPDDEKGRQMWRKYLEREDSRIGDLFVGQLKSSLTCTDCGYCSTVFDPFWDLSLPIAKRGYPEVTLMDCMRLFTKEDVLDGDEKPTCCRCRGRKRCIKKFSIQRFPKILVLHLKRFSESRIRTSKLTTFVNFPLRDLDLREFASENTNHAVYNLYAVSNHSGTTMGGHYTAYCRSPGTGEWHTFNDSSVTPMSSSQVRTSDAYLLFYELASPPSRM

For the molecule `O=NN(CCCl)C(=O)NCCCl`, the molecule was classed as inactive in assay [1], in assay [2], in assay [3], in [4], in [5] and in assay [6]. In addition, the molecule was called inactive in assay [8], in [10], in assay [11], in assay [12], in assay [13] and in assay [16]. Also, the Potency entry in [7], in [9], in assay [14], in [15], in [17] and in assay [18] was “inactive” in each case.
Consider `CCn1cc(C(=O)O)c(=O)c2cc(F)c(N3CCNC(C)C3)c(F)c21` (stereo unspecified), for which the molecule was classed as inactive in assay [1], in [2], in [3], in assay [4], in assay [5] and in assay [6]. The result in assay [8], in assay [10], in assay [11], in assay [12], in [13] and in assay [16] was inactive. In addition, the Potency result in assay [19], in [7], in [9], in assay [15], in assay [17] and in assay [18] was “inactive” throughout.
In the case of `NCCCC(N)(C(=O)O)C(F)F` (stereo unspecified), the outcome in assay [1], in [2], in assay [3], in assay [4], in [5] and in assay [6] was inactive. Moreover, the outcome in assay [8], in [10], in [11], in assay [12], in [13] and in assay [16] was inactive. The Potency result in assay [7], in assay [9], in assay [14], in [15], in assay [17] and in assay [18] was “inactive” throughout.
For the molecule `Cn1cnc([N+](=O)[O-])c1Sc1ncnc2nc[nH]c12`, the molecule was called inactive in assay [1], in assay [2], in assay [3], in [4], in [5] and in [6]. In addition, the outcome in assay [8], in assay [10], in [12], in assay [13] and in assay [16] was inactive. The Potency result in assay [9], in assay [14] and in assay [18] was “inactive” each time. Moreover, the Potency in [17] is 15 µM (active).
`Cc1cccc(-c2[nH]c(C(C)(C)C)nc2-c2ccc3nccnc3c2)n1`: the molecule was classed as inactive in assay [3], in [4], in assay [5], in assay [8], in assay [10] and in assay [11]. In addition, the molecule was called inactive in assay [12] and in assay [16]. For the same molecule, the Potency result in [9], in [17] and in [18] was “inactive” each time.
Regarding `O=C(O)COCCN1CCN(C(c2ccccc2)c2ccc(Cl)cc2)CC1` (stereo unspecified), the outcome in assay [3], in assay [6], in assay [8], in [10], in assay [11] and in [12] was inactive. In assay [16], the molecule was classed as inactive. The Potency result in [17] and in assay [18] was “inactive” each time.
As for `NC(N)=NC(=O)c1nc(Cl)c(N)nc1N`, the outcome in assay [2], in assay [3], in assay [4], in assay [5], in assay [6] and in [8] was inactive. The result in assay [10], in [12] and in [13] was inactive. The Potency entry in [7], in assay [9] and in assay [17] was “inactive” in each case.
